Screening results (PubChem)
TGFb SMAD3 inh = qHTS for Inhibitors of TGF-b. actives 1.2% (n = 410,000). HepG2 CAGA-GFP TGF-b/SMAD3 reporter, GFP fluorescence, 18 h; TGF-beta stimulated, 500 pg/mL final. Potency, µM (titrated, usually from 46.1 µM), most hits filed as inhibitors; further: nearly all actives have a fitted effect of over 65% in size
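Read-out: total well GFP (ex488/em500-530) summed from mean per-cell fluorescence. Cells: HEPG2 CAGA-GFP, 1% FBS DMEM, 18 h at 37 degrees C with 500 pg/mL final TGF-beta. Unstimulated wells served as the full-inhibition control; stimulated DMSO wells = 0%.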
HepG2 tox-1 = qHTS for Inhibitors of TGF-b: Cytotox Counterscreen; actives 0.76% (n = 410,000); Potency, µM (highest dose often 46.1 µM), actives largely listed as cytotoxic; HepG2 CAGA-GFP viability, ATP luminescence, 18 h
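HepG2 CAGA-GFP cells (1000/well, DMEM with 1% FBS) received compound, then TGF-beta at 500 pg/mL final, and were incubated 18 hours at 37 degrees C. Viability was read by CellTiter-Glo luminescence. Media-only wells were set as complete cell-killing and DMSO as no toxicity.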
TDP1 block = qHTS Assay for Inhibitors of Tyrosyl-DNA Phosphodiesterase (TDP1); Potency, µM (titrated, usually from 130 µM), usual class: inhibitors; AID 485290, 2010; recombinant TDP1, AlphaScreen DNA substrate cleavage; Tyrosyl-DNA phosphodiesterase 1 (Homo sapiens), Q9NUW8; actives 0.28% (n = 350,000); further: nearly all actives have a fitted effect of over 40% in size
Target sequence (Q9NUW8 whole entry, looked up): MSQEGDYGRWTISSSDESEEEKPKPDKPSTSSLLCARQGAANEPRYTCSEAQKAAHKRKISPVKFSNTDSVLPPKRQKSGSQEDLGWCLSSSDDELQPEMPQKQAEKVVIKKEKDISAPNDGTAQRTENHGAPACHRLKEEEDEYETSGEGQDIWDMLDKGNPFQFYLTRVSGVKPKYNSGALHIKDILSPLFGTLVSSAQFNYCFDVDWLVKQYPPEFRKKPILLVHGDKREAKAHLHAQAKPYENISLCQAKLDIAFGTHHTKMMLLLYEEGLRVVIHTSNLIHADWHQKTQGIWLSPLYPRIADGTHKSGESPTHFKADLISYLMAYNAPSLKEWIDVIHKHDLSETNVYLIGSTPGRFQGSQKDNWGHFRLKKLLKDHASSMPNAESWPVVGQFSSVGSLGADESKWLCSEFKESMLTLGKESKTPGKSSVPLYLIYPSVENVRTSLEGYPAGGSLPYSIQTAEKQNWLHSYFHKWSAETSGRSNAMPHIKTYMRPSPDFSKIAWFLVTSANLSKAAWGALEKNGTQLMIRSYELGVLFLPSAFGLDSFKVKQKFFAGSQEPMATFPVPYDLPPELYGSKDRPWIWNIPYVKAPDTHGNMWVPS
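E. coli-derived human Tdp1, 1 nM final. Cpd preinc 15 min RT; substrate 15 nM final, 5 min RT; AS bead mix 10 ug/ml final, 10 min RT. Signal loss = tyrosine-FITC cleavage. No-enzyme wells = max signal.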
IL-1B inflam inh = qHTS for Inhibitors of Inflammasome Signaling: IL-1-beta AlphaLISA Primary Screen; THP-1 LPS/ATP IL-1B secretion, AlphaLISA, 16 h; active compounds read low; activity change, % at 57.5 µM; actives 4.7% (n = 360,000); AID 743279, 2014; in the data active means activity change below about -50%; inconclusive means mostly about -30% to -49%
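THP-1 cells pretreated 1 hr with compounds (up to 57.5 uM final), then stimulated with LPS (250 ng/mL final) plus ATP (1.25 mM final); secreted IL-1B measured by AlphaLISA after 16 hr, decreased signal indicating inhibition.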
TDP1 cell CPT = qHTS for Inhibitors of human tyrosyl-DNA phosphodiesterase 1 (TDP1): qHTS in cells in presence of CPT; chicken DT40 Tdp1-/-;hTDP1 cells + 20 nM CPT, ATP luminescence, 48 h; actives 12% (n = 420,000); Potency, µM (top dose mostly 46.2 µM), actives largely listed as inhibitors; further: nearly all actives have a fitted effect of over 55% in size
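Cell growth measured by CellTiter-Glo luminescence after a minimum 48 h, 37 C compound exposure with 20 nM CPT in Tdp1-knockout DT40 cells stably expressing hTDP1, seeded 400/well; qHTS titration format.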
DT40 TDP1 no CPT = qHTS for Inhibitors of human tyrosyl-DNA phosphodiesterase 1 (TDP1): qHTS in cells in absence of CPT; DT40 Tdp1-/- hTDP1 cells, no CPT, ATP luminescence, 48 h; Potency, µM (titrated, usually from 46.2 µM), most hits filed as inhibitors; actives 15% (n = 420,000); further: nearly all actives have a fitted effect of over 55% in size
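Luminescent ATP content (CellTiter-Glo) served as the growth readout. Knockout chicken DT40 cells expressing human TDP1 were exposed to compounds without camptothecin for a minimum 48 hr at 37 °C.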
TGFb CAGA inh = qHTS for Inhibitors of TGF-b: Confirmation of Cherry Picks | actives 63% (n = 1,600) | shares compounds with TGFb SMAD3 inh | HepG2 CAGA-GFP TGF-b reporter, GFP fluorescence, 18 h; cells stimulated with TGF-beta, 500 pg/mL | Potency, µM (titrated, usually from 46.1 µM), hits mostly inhibitors; further: nearly all actives have a fitted effect of over 65% in size
HepG2 tox-2 = qHTS for Inhibitors of TGF-b: Cytotox Counterscreen for Cherry Picks; shares compounds with TGFb SMAD3 inh; HepG2 CAGA-GFP viability, ATP luminescence, 18 h; cells stimulated with TGF-beta, 500 pg/mL; Potency, µM (titrated, usually from 46.1 µM), most hits filed as inhibitors; actives 27% (n = 1,600); AID 720535, 2013; further: nearly all actives have a fitted effect of over 70% in size
TGFb CCL64 inh = qHTS for Inhibitors of TGF-b: CCL64 Cells Orthogonal Assay for Cherry Picks; shares compounds with TGFb SMAD3 inh; CCL64 CAGA-GFP reporter, TGF-b stimulated, GFP fluorescence, 18 h; Potency, µM (highest dose often 46.1 µM), actives largely listed as inhibitors; actives 41% (n = 1,600); AID 720536, 2013; further: nearly all actives have a fitted effect of over 65% in size
TGFb COP inh = qHTS for Inhibitors of TGF-b: Hit Validation in HepG2 Cells using COP promoter; shares compounds with TGFb SMAD3 inh; HepG2 COP-GFP TGF-b reporter, GFP fluorescence, 18 h; cells stimulated by added recombinant TGF-beta; Potency, µM (titrated, usually from 46.1 µM), actives largely listed as inhibitors; actives 3% (n = 1,600); further: nearly all actives have a fitted effect of over 70% in size
Of the large screens only hits and unclear results are named; the others gave an inactive call (follow-up assays come after a bar, where shown). In the library only some 19% were active in any assay of this set; here they are far more common. Unless noted, the call rests on the fitted dose curve; in most records, active means well fitted curve in the direction sought with a large enough effect; inconclusive means small, poorly fitted or top-dose-only effect, or another doubt; inactive means no such curve, though single readings can be large; an effect the other way counts as inactive or inconclusive.

Cc1ccn2c(NC(=O)c3ccco3)c(-c3ccccc3)nc2c1	none
CCOc1cc(CNc2ccc(S(N)(=O)=O)cc2)cc(Cl)c1OC	TDP1 cell CPT inconclusive, DT40 TDP1 no CPT inconclusive
CCOc1c(Cl)cc(/C=N/NC(N)=S)cc1OC	TGFb SMAD3 inh 14µM, TDP1 cell CPT inconclusive, DT40 TDP1 no CPT 23µM | TGFb CAGA inh inconclusive | HepG2 tox-2 inactive | TGFb CCL64 inh inconclusive | TGFb COP inh inactive
COc1cccc(/C=C/c2nc(C#N)c(N3CCC(C(N)=O)CC3)o2)c1	none (no result: IL-1B inflam inh)
COc1cc(OC)cc(-c2c(-c3cccs3)c3cc(-c4cnc(OC)nc4)ccc3n2C)c1	TGFb SMAD3 inh inconclusive, TDP1 cell CPT inconclusive, DT40 TDP1 no CPT 15µM | TGFb CAGA inh inconclusive | HepG2 tox-2 inactive | TGFb CCL64 inh inactive | TGFb COP inh inactive
CC(C)CC(COCc1cccc(Cl)c1)N1CCN(C(=O)c2ccc(C(F)(F)F)cc2)CCC1=O (centres undefined)	TGFb SMAD3 inh 10µM, IL-1B inflam inh inconclusive, TDP1 cell CPT inconclusive, DT40 TDP1 no CPT 16µM | TGFb CAGA inh 18µM | HepG2 tox-2 inactive | TGFb CCL64 inh inconclusive | TGFb COP inh inactive
O=C(CSc1nnc(CCc2ccccc2)n1-c1ccc(Cl)cc1)NCc1ccccc1	TGFb SMAD3 inh 11µM, TDP1 cell CPT 16µM, DT40 TDP1 no CPT 16µM | TGFb CAGA inh inconclusive | HepG2 tox-2 inactive | TGFb CCL64 inh inconclusive | TGFb COP inh inactive
NC(=S)NN=Cc1c[nH]c2nccnc12	TGFb SMAD3 inh 13µM, TDP1 cell CPT 16µM, DT40 TDP1 no CPT 13µM (no result: TDP1 block) | TGFb CAGA inh inconclusive | HepG2 tox-2 inconclusive | TGFb CCL64 inh inactive | TGFb COP inh inactive
C=CCn1c(NC(=O)c2ccc(C)cc2)nc2ccccc21	TDP1 cell CPT inconclusive, DT40 TDP1 no CPT inconclusive
CCCCOc1ccc(CSCCNC(=S)Nc2ccccc2)cc1	TGFb SMAD3 inh 7.9µM, TDP1 cell CPT 18µM, DT40 TDP1 no CPT inconclusive | TGFb CAGA inh inconclusive | HepG2 tox-2 inactive | TGFb CCL64 inh inactive | TGFb COP inh inactive
O=C(Cc1ccc(NC(=O)C2CCCN(C(=O)C3CCC3)C2)cc1)Nc1ccc(C(=O)N2CCOCC2)cc1 (centres undefined)	none (no result: TDP1 block)
CC(C)Sc1cc(N2CCCC2)nc(-c2ccc(F)cc2)n1	DT40 TDP1 no CPT inconclusive
O=C(CCC(=O)c1ccc(F)cc1)Nc1cccc(S(=O)(=O)Nc2cccc(Cl)c2)c1	TGFb SMAD3 inh 13µM, TDP1 cell CPT 15µM, DT40 TDP1 no CPT 23µM | TGFb CAGA inh inconclusive | HepG2 tox-2 inconclusive | TGFb CCL64 inh inconclusive | TGFb COP inh inactive
CC(=O)n1nc(-c2ccncc2)nc1SCC(=O)Nc1cccc(Cl)c1	TGFb SMAD3 inh 4µM, TDP1 cell CPT inconclusive (no result: TDP1 block) | TGFb CAGA inh 3.7µM | HepG2 tox-2 inactive | TGFb CCL64 inh 7.3µM | TGFb COP inh inactive
Cc1cccc(COCC(CC(C)C)N2CCN(C(=O)c3ccc(C(C)(C)C)cc3)CCC2=O)c1 (centres undefined)	TGFb SMAD3 inh 8.9µM, IL-1B inflam inh -73, TDP1 cell CPT inconclusive, DT40 TDP1 no CPT 18µM | TGFb CAGA inh inconclusive | HepG2 tox-2 inconclusive | TGFb CCL64 inh inconclusive | TGFb COP inh inconclusive
CCNc1ncc2nc(C)c(=O)n(CCC#N)c2n1	none (no result: TGFb SMAD3 inh, HepG2 tox-1, TDP1 block, IL-1B inflam inh)
O=C(Nc1nc(-c2ccccn2)cs1)c1ccc([N+](=O)[O-])o1	TGFb SMAD3 inh 8.9µM, TDP1 cell CPT 4.1µM, DT40 TDP1 no CPT 2.6µM | TGFb CAGA inh 15µM | HepG2 tox-2 16µM | TGFb CCL64 inh inconclusive | TGFb COP inh inactive
C[C@H](CO)N1C[C@H](C)[C@@H](CN(C)S(=O)(=O)c2ccccc2)Oc2c(NC(=O)Nc3ccc(C(F)(F)F)cc3)cccc2C1=O	TGFb SMAD3 inh 10µM, IL-1B inflam inh inconclusive, TDP1 cell CPT inconclusive, DT40 TDP1 no CPT 16µM | TGFb CAGA inh 21µM | HepG2 tox-2 inconclusive | TGFb CCL64 inh inconclusive | TGFb COP inh inactive
Cc1nc([N+](=O)[O-])cn1CC(O)c1ccc2c(c1)OCCO2 (centres undefined)	none (no result: TDP1 block, IL-1B inflam inh)
CCOC(=O)N1CCN(C(=O)CSc2nnc(-c3ccccc3OC)o2)CC1	none
Cc1cc2c(s1)c1cnn(Cc3ccccc3Cl)c(=O)c1n2C	none (no result: TGFb SMAD3 inh, HepG2 tox-1, IL-1B inflam inh, TDP1 cell CPT, DT40 TDP1 no CPT)
